The values that follow come from PubChem BioAssay (NCI).

Molecules are shown by their SMILES. Where “and” joins values, the source holds several entries; their conditions need not be identical. Identical values can stand only once. Compounds without any hit were thinned out: in the full panel of roughly 83,000, 20% have a hit.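 Percent growth is the endpoint: 0 to 100 indicates growth inhibition (40 means 60% inhibition), 0 means no net growth, and negative values indicate cell death.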 Unmarked numbers belong to inactive results. Calls of active or inactive are those of the source. How the source made its calls: active means growth percent below 10; inactive means the rest.

Assay in all cases: NCI-60 one-dose screen, 48 h (100 = growth as untreated, 0 = no growth, -100 = all killed)
Holding throughout (details): 10 µM unless noted

The test system of test [1] is SK-MEL-2 melanoma.
Test [2] has as its system EKVX NSCLC.
Test [3] deals with SN12C renal.
For test [4], the system named is UO-31 renal.
The test system of test [5] is TK-10 renal.
In test [6] the test system is ACHN renal.
For test [7], the system named is CAKI-1 renal.
The test system of test [8] is A498 renal.
In test [9] the test system is CCRF-CEM leukemia.
Test [10] concerns MOLT-4 leukemia.
The test system of test [11] is SR leukemia.
Test [12] has as its system RPMI-8226 leukemia.
In test [13] the test system is OVCAR-8 ovarian.
The subject of test [14] is OVCAR-5 ovarian.
The test system of test [15] is OVCAR-4 ovarian.
For test [16], the system named is SK-OV-3 ovarian.
Test [17] deals with IGROV1 ovarian.
The subject of test [18] is OVCAR-3 ovarian.
Test [19] concerns HS 578T breast.
Test [20] concerns NCI/ADR-RES ovarian.

As for `COc1ccc(Nc2ncnc3sc4c(c23)CCN(Cc2ccccc2)C4)cc1`, the growth was 87.4% in test [1]; 75.8% in test [2]; 85.4% in test [3]; 49% in [4]; 109% in [5]; 77% in test [6]. Further, the growth in [7] is 52%; in [8], 91.9%; in [9], 73.5%; in test [10], 62.4%; in [11], 82.9%; in [12] it was 62.1%. Also, the growth in test [13] is 82.8%; in test [14], 106%; in test [15] it was 68.4%; in test [16], 102%; in test [17], 80.8%; in test [18], 93.7%. Also, the growth was 74.8% in test [19] and 76.7% in test [20].
As to `CCOC(=O)/C(F)=C/C1CC1C(c1ccccc1)c1ccccc1` (stereo not given), the growth is 86.3% in [1]; 86.5% in test [2]; 98.8% in [3]; 70.2% in test [4]; 101% in [5]; 98.9% in test [6]. Moreover, the growth in [7] was 65.6%; in test [8], 87.9%; in test [9], 85.4%; in test [10], 76.8%; in [11], 63.3%; in test [12], 69.5%. Moreover, the growth in test [13] is 105%; in [14] it was 102%; in test [15], 87.3%; in test [16], 148%; in test [17] it was 90.8%; in test [18], 103%. The growth in [19] is 81.3%; in [20], 89.4%.
Take `FC(F)(F)CN1CCN(CCn2c(C(F)(F)F)cc3c(Cl)ncnc32)CC1`: the growth in [1] was -89.4% (active); in [2] it was 70.8%; in [3] it was 34.8%; in [4], -95.1% (active); in [5] it was 114%; in test [6], -63% (active). The growth in test [7] is 24.1%; in test [8], 104%; in test [9] it was -16.8% (active); in [10], -39% (active); in test [11], -54.6% (active); in test [12], -6.12% (active). Besides, the growth in test [13] is 8.76% (active); in [14], 103%; in test [15], 21.5%; in [16], 71.4%; in test [17], -80.5% (active); in [18], -47.4% (active). In addition, the growth in test [19] was 47.4%; in [20] it was 75.1%.
As to `OC(c1ccccc1)(c1ccccc1)C1CCN(c2ccc3nnc(Cl)n3n2)CC1`, the growth in test [1] was 31.3%; in [2], 19.9%; in test [3], 50.1%; in test [4], -74.1% (active); in test [5] it was 49.7%; in test [6] it was 29.7%. Further, the growth in [7] is 30.8%; in test [8], 77.8%; in test [9] it was 18.2%; in [10] it was -2.45% (active); in test [11], -22.3% (active); in test [12], 13.8%. The growth was 33.9% in test [13]; 70% in test [14]; 30.3% in test [15]; 90.2% in [16]; 39.8% in test [17]; 42.2% in [18]. For the same compound, the growth was 71.1% in test [19] and 18.6% in [20].
Take `CCN(C(=O)CN1C(=O)/C(=C/c2ccco2)SC1=S)C1CCS(=O)(=O)C1` (stereo not given): the growth in test [1] is 99.2%; in [2], 98%; in test [3], 106%; in test [4], 83.6%; in test [5], 121%; in [6] it was 114%. In addition, the growth is 91.4% in test [7]; 105% in test [8]; 105% in test [9]; 103% in test [10]; 87.5% in [11]; 101% in test [12]. Further, the growth was 101% in test [13]; 111% in [14]; 94.2% in test [15]; 101% in [16]; 111% in test [17]; 103% in [18]. Also, the growth in test [19] is 118%; in test [20], 93.6%.
With `O=C1Nc2ccccc2/C1=C\c1ccc(OCC(=O)c2ccc(Br)cc2)cc1`, the growth is 72.4% in test [1]; 65.6% in [2]; 62.7% in test [3]; 48.5% in [4]; 94.9% in test [5]; 70% in test [6]. For the same compound, the growth in test [7] was 67.8%; in test [8], 100%; in test [9] it was 58.2%; in test [10], 8.54% (active); in test [11], 36.3%; in test [12], 49.2%. For the same compound, the growth in [13] is 69.6%; in test [14], 93.2%; in test [15] it was 58.2%; in test [16] it was 101%; in [17], 78.3%; in test [18], 77.5%. The growth in test [19] is 84.5%; in test [20], 47.8%.
With `Nc1cc2ccccc2c(=O)n1NC(=O)c1ccc(Br)cc1`, the growth in [1] is 108%; in test [2] it was 83.2%; in [3] it was 95.5%; in test [4] it was 74.9%; in test [5], 116%; in [6], 104%. Moreover, the growth is 83.8% in [7]; 189% in test [8]; 86.4% in [9]; 90.8% in [10]; 72.5% in test [11]; 92.1% in test [12]. Moreover, the growth in test [13] is 98.6%; in [14], 97.8%; in test [15], 91%; in test [16] it was 115%; in test [17], 101%; in [18], 79.2%. The growth in test [19] was 102%; in [20] it was 93%.
For `O=Cc1cncc(-c2ccc3ncnc(N4CCc5cc(F)c(Cl)cc54)c3c2)c1`, the growth is 24.5% in [1]; 0.858% (active) in test [2]; 23.2% in [3]; 10.7% in test [4]; 4.74% (active) in test [5]; 11.5% in test [6]. For the same compound, the growth in test [7] is 12.5%; in [8], -30.4% (active); in [9], 16.6%; in test [10], -30.6% (active); in test [11] it was -4.69% (active); in test [12], 15.4%. Moreover, the growth in [13] was 39.8%; in test [14], 27.6%; in test [15], 43.4%; in [16], 4.6% (active); in [17], -41.2% (active); in test [18], 25.2%. Besides, the growth in [19] is -17.9% (active); in test [20], 34.8%.
Turning to `COc1c2c(cc3c1C(CCc1ccccc1)N(C)CC3)OCO2` (stereo not given), the growth is -18.1% (active) in [1]; 16.1% in test [2]; 8.61% (active) in test [3]; 14.3% in test [4]; 33.5% in [5]; 14.9% in [6]. In addition, the growth in [7] was 14.5%; in [8], -15.4% (active); in test [9] it was 14.2%; in test [10] it was 8.71% (active); in test [11] it was -9.93% (active); in [12], -15.5% (active). For the same compound, the growth in [13] was 16.9%; in test [14], 16.2%; in [15], 29.2%; in [16], -6.7% (active); in test [17], -4.07% (active); in test [18], 3.16% (active). Moreover, the growth in test [19] is 11%; in test [20] it was 1.62% (active).
Regarding `CC[C@]12C=CCN3CC[C@@]4(c5ccc(OC)cc5N(C)[C@H]4[C@@](O)(C(=O)OC)[C@@H]1OC(=O)CCC[P+](c1ccc(OC)cc1)(c1ccc(OC)cc1)c1ccc(OC)cc1)[C@@H]32`, the growth in test [1] is -90.6% (active); in [2], -85% (active); in [3] it was -93.4% (active); in test [4] it was -56.8% (active); in test [5], -90.7% (active); in [6], -95.8% (active). For the same compound, the growth in [7] was -93.4% (active); in test [8] it was -83.2% (active); in [9], -71.2% (active); in test [10], -36.7% (active); in test [11], 15%; in [12], -45.5% (active). Moreover, the growth in [13] is -86.2% (active); in test [14] it was -96.5% (active); in [15], -75.3% (active); in test [16] it was -85.1% (active); in test [17], -92.1% (active); in test [18], -73.6% (active). Moreover, the growth in [19] was -65.4% (active); in test [20] it was 79.9%.
Consider `CC(=O)c1ccc2c(N)c(C(=O)Nc3ccc(C(F)(F)F)cc3)sc2n1`, for which the growth in test [1] was 67.7%; in test [2], 40.7%; in [3] it was 73%; in [4] it was 73.8%; in [5] it was 67%; in test [6], 66.2%. Moreover, the growth in [7] was 56.9%; in test [8] it was 126%; in [9], 60.9%; in test [10] it was 32.7%; in [11], 39.3%; in test [12], 37.3%. The growth in [13] is 61.1%; in [14], 92.8%; in test [15], 35.6%; in [16], 89.1%; in test [17] it was 93.5%; in [18], 94.4%. In addition, the figures for the growth in test [19] and in [20] were 84.2% and 34.8%, respectively.
As to `CN1CCN(c2ccc3c4c(cccc24)C(=O)N(c2cccc(-c4nn(-c5ccccc5)cc4-c4nc5ccccc5s4)c2)C3=O)CC1`, the growth was 120% in [1]; 107% in test [2]; 94.8% in test [3]; 68.5% in test [4]; 119% in test [5]; 101% in [6]. The growth was 97% in test [7]; 128% in test [8]; 60.3% in test [9]; 47.5% in [10]; -25% (active) in test [11]; 43.1% in test [12]. Moreover, the growth was 94.6% in [13]; 122% in test [14]; 103% in test [15]; 135% in [16]; 93.8% in test [17]; 118% in test [18]. The growth in test [19] was 91.7%; in [20], 95.2%.
Consider `O=C(Nc1ccc(F)cc1)Nc1nc2ccc([N+](=O)[O-])cc2s1`, for which the growth in test [1] was -44.6% (active); in test [2], 1.79% (active); in [3], -0.399% (active); in test [4], 4.33% (active); in [5], 6.73% (active); in test [6] it was 2.52% (active). Further, the growth in [7] was -12.5% (active); in test [8], -15% (active); in test [9], 11.5%; in test [10], 14.6%; in test [11] it was 12.9%; in test [12] it was -23.5% (active). In addition, the growth in test [13] was 11.4%; in test [14] it was 24%; in test [15], 16.4%; in test [16], -5.21% (active); in test [17], 27.1%; in test [18] it was 22.6%. Moreover, the growth in [19] is -8.39% (active); in [20], 6.37% (active).
In the case of `NC1(c2ccc(-c3ccc4ncnc(NCc5ccccc5)c4c3)cn2)COC1`, the growth in test [1] is 112% and 113%; in test [2] it was 111% and 100%; in test [3] it was 105% and 101%; in test [4], 99.8% and 85.4%; in test [5], 108%; in test [6] it was 102% and 109%. Besides, the growth in test [7] is 94.8% and 103%; in [8], 118% and 134%; in test [9], 106% and 102%; in [10], 112% and 101%; in test [11], 101% and 92.4%; in test [12], 117% and 110%. Moreover, the growth in test [13] is 113% and 117%; in test [14], 102% and 103%; in test [15] it was 106% and 109%; in [16] it was 143% and 109%; in [17], 116% and 108%; in test [18], 106% and 74.8%. For the same compound, the growth in test [19] was 105%; in test [20], 104% and 107%.
